Experimental data as given in PubChem BioAssay (NCI).
“And” between values parts separate entries of the source, which are not always exact repeats. Equal entries are not always repeated. This is part of a sample that, as a whole, favours compounds with a hit. Of some 83,000 tested, about 20% had one in any assay.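 Interpretation: 100, growth as untreated; towards 0, rising growth inhibition; 0, no net growth; 0 to -100, cell death. Compounds scoring below 10 were considered active.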 A number with no mark means an inactive call. The source made the active and inactive calls.

What follows are compounds tested on NCI/ADR-RES ovarian (assay: NCI-60 one-dose screen, 48 h (100 = growth as untreated, 0 = no growth, -100 = all killed)). Details: 10 µM unless noted.
For `CN(C)CCOc1ccc2c(c1)C(=O)/C(=C\c1ncc([N+](=O)[O-])n1C)C2`, the growth was -1.71% (active).
`CC(=O)C(=Cc1ccc(C=C(C(C)=O)C(C)=O)cc1)C(C)=O` was tested, and the growth was 7.49% (active).
`N#CSCc1ccc(CSC#N)c(Cl)c1` was tested, and the growth was 77.9%.
`Nc1nc(N)c2nc(CNc3ccc(C(=O)NC(CCC(=O)O)C(=O)O)cc3)cnc2n1` (stereo not drawn) was tested, and the growth was 25.8% and 20.3%.
In the case of `CCOC(=O)/C=C/c1ccc([N+](=O)[O-])o1`, the growth is reported as 50.6%.
`Cc1cc(C(C)(CC(C)C)c2ccc(O)c(C)c2)ccc1O` gave a growth of 105%.
`Nc1nc(N)c2c(ccc3c2ccn3Cc2cccc([N+](=O)[O-])c2)n1` showed a growth of 22.5%.
`O[C@H]1[C@H]2c3cc4c(cc3CN3CCC(=C[C@@H]1O)[C@H]23)OCO4` gave a growth of 19.1%.
`CN1c2ccccc2C(C)(C)C12C=Cc1cc(O)ccc1O2` (stereo not drawn) showed a growth of 26.4%.
`CN(Cc1cnc2nc(N)nc(N)c2n1)c1ccc(C(=O)NC(CCC(=O)O)C(=O)O)cc1` (stereo not drawn) gave a growth of 26.7%.
For `CCOc1ccc(-c2nc3ccc(-c4nc5ccc(N6CCN(C)CC6)cc5[nH]4)cc3[nH]2)cc1`, the growth was 61%.
`CNc1ccc(N)cc1` gave a growth of 87.6%.
`CC(=O)Nc1cccc2cc(O)ccc12` was tested, and the growth was 104% and 113% and 110%.
For `CC1OC(OC2C(OC3CCC4(C)C(CCC5(C)C4CC=C4C6CC(C)(C)CCC6(CO)C(O)CC45C)C3(C)C)OC(C(=O)O)C(OC3OC(COC4OC(CO)C(O)C(O)C4O)C(O)C(O)C3O)C2O)C(O)C(O)C1O` (stereo not drawn), the growth was -68% (active).
`CCCCCCC(C)c1ccccc1O` (stereo not drawn) (tested in a mixture with another compound) showed a growth of 98.6%.
Compound `CC1(C)CC([P+](c2ccccc2)(c2ccccc2)c2ccccc2)=NN1` has a growth of 105%.
`CN(C)c1ccc(N=Nc2cccc3ccccc23)cc1` gave a growth of 102%.
`CN(C)c1ccc(C(=C2C=CC(=[N+](C)C)C=C2)c2ccc(N(C)C)cc2)cc1` (tested in a mixture with another compound) was tested, and the growth was -4.74% (active).
For `CC1OC2CC(=O)OC2C2=C1C(=O)c1c(O)cccc1C2=O` (stereo not drawn), the growth was -6.77% (active).
In the case of `O=C1c2ccccc2C(=O)c2sc(Nc3ccc(Cl)cc3)nc21`, the growth is reported as 16.8%.
In the case of `N#CSCC(=O)c1ccc(Cl)cc1`, the growth is reported as -16.4% (active).
In the case of `Cn1c2c(c3ccccc31)CCN1C[C@@H]3CCCC[C@H]3C[C@@H]21`, the growth is reported as -36.1% (active).
In the case of `Oc1c(Br)cc(Cl)cc1C(c1cc(Cl)cc(Br)c1O)C(Cl)(Cl)Cl`, the growth is reported as 7.13% (active).
`Cc1ccc(C(=Nc2ccccc2)N=P(c2ccccc2)(c2ccccc2)c2ccccc2)cc1` was tested, and the growth was -10.4% (active).
Compound `CC1SC(=S)N(c2ccc(Cl)cc2)C1=O` (stereo not drawn) has a growth of 103%.
`N#CSCc1ccc(Cl)c(CSC#N)c1` gave a growth of 45.5%.
Compound `O=C1OCc2cccc3cccc1c23` has a growth of 108%.
In the case of `O=C(O)C1C2CC3C(OC(=O)C31)C2Br` (stereo not drawn), the growth is reported as 103% and 100%.
`Nc1ccc(SSc2ccc(N)cc2)cc1` gave a growth of 97.5%.
With `CCCCCCCCCCCCCCCCN(CC)CC` the growth was -71.1% (active).
Compound `O=C1NC(=O)/C(=C/C=C/c2ccccc2)S1` has a growth of 42.9%.
Compound `CCCCCCCCCCCCCCCC[N+](C)(CCO)Cc1cnc[nH]1` (stereo not drawn) has a growth of 94.5%.
`CCC1OC(OC)C=CC1=O` (stereo not drawn) gave a growth of 111%.
